In the library only some 4% were active in any assay of this set; here they are far more common.
GRIN3A LBD mod: NR3A (human) ligand-binding domain modulation; Tm shift relative to glycine control, % at 25 µM; NR3A LBD differential scanning fluorimetry, Tm shift; 0% = protein alone, 100% = glycine-bound protein; actives 2.5% (n = 340,000);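 active = melting temperature shift of at least 10% of the positive control shift, at one fixed dose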
aDG glyco act: alpha-DG glycosylation activation. Pro5-aDG cells, alpha-DG glycosylation AlphaScreen (IIH6); 0% Pro5, 100% B10-LARGE cell signal. activation, % at 10 µM. actives 0.22% (n = 360,000). AID 624168;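 active = activation of at least 8% versus controls, or a plate z-score of at least 8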;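 also: Pro5 are CHO cells carrying HIG-tagged alpha-DG that lacks glycosylation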
ADAM10 inh: inhibits human ADAM10; recombinant ADAM10, EDANS/DABCYL FRET peptide cleavage, 3 h; inhibition, % at 7 µM; actives 0.62% (n = 370,000);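 active = inhibition above a per-campaign cutoff equal to the mean of compounds falling between control-based bounds plus 3 SD, cut at about 20% in these data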
FAS TE block: blocks the thioesterase domain of human fatty acid synthase. P49327. recombinant FAS-TE, OMFH fluorogenic substrate, fluorescence endpoint. inhibition, % at 15 µM. actives 0.67% (n = 360,000). AID 602261;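 active = compounds whose normalised, plate-corrected inhibition of enzyme fluorescence in the single-dose primary screen is 50% or more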
ADAM17 inh: inhibitors of human ADAM17. P78536. recombinant ADAM17, EDANS/DABCYL FRET peptide cleavage. inhibition, % at 6.95 µM. actives 0.83% (n = 370,000);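 active = inhibition above the mean of compounds lying between control limits plus 3 SD, set per campaign, cut at about 8.5% in these data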
Of the large screens only hits and unclear results are named; the others gave an inactive call.

COc1ccc(CCNC(=O)c2nnn(CC(=O)Nc3ccccc3C)c2N)cc1OC	none
CC(Oc1ccccc1)c1ccnn1S(C)(=O)=O (configuration not stated)	none
CCCn1c(NCc2cc(C)ccc2O)nc2ccccc21	none
COc1ccccc1-n1nnnc1SCC(=O)N(CC(C)C)C1CCS(=O)(=O)C1 (configuration not stated)	none
CCN(CC)S(=O)(=O)c1ccc(/C=C/C(=O)OCC(=O)c2c(N)n(C)c(=O)n(C)c2=O)cc1	none
CC(C)=CCC[C@](C)(O)C1CC[C@]2(C)C1C(O)CC1[C@@]3(C)CCC(O)C(C)(C)C3C(O[C@@H]3OC(CO)C(O)C(O)C3O[C@@H]3OC(C)C(O)C(O)C3O)C[C@]12C (some centres not stated)	GRIN3A LBD mod 10
O=C(O)c1ccc(N=Nc2c(O)ccc3ncccc23)cc1	GRIN3A LBD mod 12
N=C1/C(=C/c2ccc(-c3cccc(C(=O)O)c3)o2)C(=O)N=C2SC=C(c3ccccc3)N12	none
O=C(Oc1ccc(C(=S)N2CCCCC2)cc1)c1ccccc1F	GRIN3A LBD mod 38.9
CNC(=S)N(Cc1ccc(OC)cc1)C1CC(=O)N(c2ccc(OC)cc2)C1=O (configuration not stated)	GRIN3A LBD mod 18
OCCC1CN(Cc2ccc3nsnc3c2)CCN1CCc1ccccc1 (configuration not stated)	none
CC(C)C(c1nnnn1Cc1ccc2c(c1)OCO2)N1CCN(c2ccccc2)CC1 (configuration not stated)	GRIN3A LBD mod 13
O=C(Nc1ccc2nc(-c3cccs3)[nH]c2c1)c1ccco1	GRIN3A LBD mod 14
Cc1ccc2nc(-c3ccc(NC(=S)NCCC(C)C)cc3)sc2c1	GRIN3A LBD mod 24
CCS(=O)(=O)c1ccc2oc(Nc3cc(C)cc(C)c3)nc2c1	none
COc1ccc(C(=O)N2CCC(n3nnc4cc(F)ccc43)CC2)cc1OC	none
N/C(=N\OC(=O)c1cccc(Br)c1)c1ccc([N+](=O)[O-])cc1	GRIN3A LBD mod 13.7
Cc1ccc(Cn2nc(C)c(NC(=O)CCCn3nc([N+](=O)[O-])c(Cl)c3C)c2C)cc1	none
NC(=O)c1ccc(NC(=O)COc2cccc3c2CCNC3=O)cc1	none
O=C(CN1C(=O)CCS(=O)(=O)c2ccccc21)Nc1ccc(F)cc1	none
O=C(Nc1cnn(Cc2ccc(F)cc2)c1)c1cnccn1	none
CCNc1nc(Cl)nc(-c2cn(-c3ccccc3)c3ccccc23)n1	GRIN3A LBD mod 12
Cc1ccc(C(=O)NC(C)CCc2ccccc2)cc1[N+](=O)[O-] (configuration not stated)	FAS TE block 74
COc1ccc(/C=N/NC(=O)c2ccc3nc[nH]c3c2)cc1	GRIN3A LBD mod 14.6
COc1cccc(Oc2cn[nH]c2-c2ccc(OC)cc2O)c1	GRIN3A LBD mod 22.2
Nc1cc2c(cc1Br)-c1ccccc1C2=NO	GRIN3A LBD mod 31
O=C1N=c2ccccc2=C1c1sc(Nc2cccc(O)c2)nc1O	GRIN3A LBD mod 25
COC(=O)c1cc(NC(=O)Cn2nc(C)n3cccc3c2=O)cc(C(=O)OC)c1	none
COc1cccc(/C=C/C(=O)c2cccc([N+](=O)[O-])c2)c1OC	GRIN3A LBD mod 10.2
COC(=O)c1ccc(N=NN2CCCCCC2)cc1	GRIN3A LBD mod 17
CCOC(=O)c1sc(=S)n(C)c1NC(=O)c1ccccc1C	GRIN3A LBD mod 14
CC(C)(C)c1ccc(OCCC(=O)OCC(=O)Nc2cccnc2Cl)cc1	none
O=C(NCc1ccco1)c1ccccc1NS(=O)(=O)c1ccc(Cl)s1	none
O=C1c2ccccc2S(=O)(=O)c2cc(C(=O)N3CCN(c4ccccc4)CC3)ccc21	none
Cc1ccc(OCCCC(=O)Nc2ccc(S(=O)(=O)N3CCOCC3)cc2)cc1	GRIN3A LBD mod 28.0
COc1cc(OC)cc(-c2cc(N)n(S(=O)(=O)Cc3ccccc3)n2)c1	none
O=C(Nc1ccc(F)c(Cl)c1)c1csc([C@@H]2O[C@H](CO)[C@H](O)[C@H](O)[C@H]2O)n1	none (no result: GRIN3A LBD mod)
O=S(=O)(Cc1c(F)cccc1Cl)c1ncn[nH]1	none
NC(=S)N/N=C/c1ccc(C23CC4CC(CC(C4)C2)C3)cc1	GRIN3A LBD mod 10 (no result: aDG glyco act, ADAM10 inh, FAS TE block, ADAM17 inh)
COc1ccccc1NC(=O)Nc1nnc([C@@H]2C[C@H](O)[C@@H](CO)O2)s1	none (no result: GRIN3A LBD mod)
OCCN(CCO)c1ccc(C(c2ccc(Cl)cc2)c2ccc(N(CCO)CCO)cc2Cl)c(Cl)c1	GRIN3A LBD mod 28
Cc1ccc(-n2c(Cl)c(Cl)nc(Cl)c2=O)cc1	FAS TE block 78 (no result: ADAM10 inh, ADAM17 inh)
O=C(Nc1ccc(Cl)c(Cl)c1)N1CCCCCC1	none
Cc1nc2ccccc2n1CC(=O)N/N=C\c1ccccn1	none
CN(C)S(=O)(=O)c1cc(C(=O)NCC2CCCO2)c(Cl)cc1Cl (configuration not stated)	GRIN3A LBD mod 18
COc1ccc(CNC(=O)[C@H](C)NC(=O)C2CCN(C(=O)[C@H](CCSC)NC(=O)OC(C)(C)C)CC2)cc1	none
N#CCC(=O)Nc1ccc(C(=O)OC(C(=O)Nc2cc(C(F)(F)F)ccc2Cl)c2ccccc2)cc1 (configuration not stated)	GRIN3A LBD mod 29
N#Cc1cc(-c2ccccc2)oc1/N=C/c1ccccc1O	GRIN3A LBD mod 18.1
CCCn1c(SCC(=O)NCCCN2CCCC2=O)nc2ccccc2c1=O	none
CCN1CCN(CCNC(=O)CS(=O)(=O)Cc2nc(-c3ccc(C)cc3)oc2C)CC1	none
O=[N+]([O-])/C(Cl)=C(/NCCO)C(Cl)=C(Cl)Cl	none
Cc1cc([N+](=O)[O-])nn1CCCC(=O)Nc1ccc2c(c1)OCO2	none
Fc1ccc(NC(=S)NCCc2ccc(Cl)cc2)cc1	GRIN3A LBD mod 22.6
COc1ccc(S(=O)(=O)N2CCCCCC2)cc1C(=O)N(C)Cc1ccco1	none
FC(F)(F)c1cccc(NC(=S)NC(c2ccccc2)c2ccccc2)c1	GRIN3A LBD mod 29.9
O=C(O)c1ccc(S(=O)(=O)N(Cc2ccc(F)cc2)C2CCCCC2)cc1	none
O=C(NC1CCCCC1)Oc1cc2oc(=O)sc2cc1Br	ADAM10 inh 26
CCN1C(=O)C(CC(=O)N2CCN(C(c3ccccc3)c3ccccc3)CC2)N(CC)C1=O (configuration not stated)	none
O=C(CN1C(=O)NC2(CCCC2)C1=O)N1CCN(S(=O)(=O)c2cccc(F)c2)CC1	GRIN3A LBD mod 15.9
Cc1cccc(Nc2nnc(SCC(=O)c3ccc(O)cc3O)s2)c1	GRIN3A LBD mod 32.8
CCOC(=O)c1cnc(-n2nc(C)cc2C)nc1Nc1ccc(O)cc1	none
COc1cc(NS(=O)(=O)c2ccc(NS(=O)(=O)c3ccccc3)cc2)nc(OC)n1	none
Cn1c(=S)c2[nH]c(SCCN)nc2n(C)c1=O	none
CC1CN(Cc2ccccc2)c2nc3c(c(=O)[nH]c(=O)n3C)n2C1 (configuration not stated)	GRIN3A LBD mod 29
Cc1ccc(CNC(=O)c2cn(C)c(=O)c3c2c2ccccc2n3C)o1	none
Cn1c(=N)n(CC(=O)c2ccc(Br)s2)c2ccccc21	aDG glyco act 13.4
CC(C)N(C(=O)C(=O)c1cccn1-c1ccccc1C#N)C(C)C	none
NC(=O)N/N=C/c1ccc([N+](=O)[O-])o1	none
COc1ccc(C(C)=O)cc1CSc1nnc(Nc2ccc(C)cc2C)s1	none
CCCN(C(=O)c1ccccc1Cc1ccccc1)C1CCS(=O)(=O)C1 (configuration not stated)	none
CCOc1ccc(OCCC(=O)OC(C)C(=O)Nc2ccc(C(C)=O)cc2)cc1 (configuration not stated)	GRIN3A LBD mod 20

Bioassay records: PubChem, several laboratories
